Measured values published in PubChem BioAssay AID624325 (Sanford-Burnham Center for Chemical Genomics, 2012).
Hit rate of the full screen: of about 2,300 compounds, about 1,000 (43%) were called active.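 Rule for the calls: active = compounds inhibiting the enzyme by at least 50% at 15 µM in any one of the replicates; inactive = the rest.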 The set was probably picked from earlier hits. Not all results are given here.

target: Fatty acid synthase (Homo sapiens) (UniProt P49327); assay: inhibition of human FAS-TE enzyme activity – biochemical, fluorescence intensity, single concentration, confirmation (AID 624325); conditions: recombinant FAS-TE, OMFH fluorogenic substrate, at 15 µM, active compounds read high;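 note: 0% = enzyme with DMSO only and 100% = wells lacking enzyme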
Sequence (P49327 whole entry, looked up): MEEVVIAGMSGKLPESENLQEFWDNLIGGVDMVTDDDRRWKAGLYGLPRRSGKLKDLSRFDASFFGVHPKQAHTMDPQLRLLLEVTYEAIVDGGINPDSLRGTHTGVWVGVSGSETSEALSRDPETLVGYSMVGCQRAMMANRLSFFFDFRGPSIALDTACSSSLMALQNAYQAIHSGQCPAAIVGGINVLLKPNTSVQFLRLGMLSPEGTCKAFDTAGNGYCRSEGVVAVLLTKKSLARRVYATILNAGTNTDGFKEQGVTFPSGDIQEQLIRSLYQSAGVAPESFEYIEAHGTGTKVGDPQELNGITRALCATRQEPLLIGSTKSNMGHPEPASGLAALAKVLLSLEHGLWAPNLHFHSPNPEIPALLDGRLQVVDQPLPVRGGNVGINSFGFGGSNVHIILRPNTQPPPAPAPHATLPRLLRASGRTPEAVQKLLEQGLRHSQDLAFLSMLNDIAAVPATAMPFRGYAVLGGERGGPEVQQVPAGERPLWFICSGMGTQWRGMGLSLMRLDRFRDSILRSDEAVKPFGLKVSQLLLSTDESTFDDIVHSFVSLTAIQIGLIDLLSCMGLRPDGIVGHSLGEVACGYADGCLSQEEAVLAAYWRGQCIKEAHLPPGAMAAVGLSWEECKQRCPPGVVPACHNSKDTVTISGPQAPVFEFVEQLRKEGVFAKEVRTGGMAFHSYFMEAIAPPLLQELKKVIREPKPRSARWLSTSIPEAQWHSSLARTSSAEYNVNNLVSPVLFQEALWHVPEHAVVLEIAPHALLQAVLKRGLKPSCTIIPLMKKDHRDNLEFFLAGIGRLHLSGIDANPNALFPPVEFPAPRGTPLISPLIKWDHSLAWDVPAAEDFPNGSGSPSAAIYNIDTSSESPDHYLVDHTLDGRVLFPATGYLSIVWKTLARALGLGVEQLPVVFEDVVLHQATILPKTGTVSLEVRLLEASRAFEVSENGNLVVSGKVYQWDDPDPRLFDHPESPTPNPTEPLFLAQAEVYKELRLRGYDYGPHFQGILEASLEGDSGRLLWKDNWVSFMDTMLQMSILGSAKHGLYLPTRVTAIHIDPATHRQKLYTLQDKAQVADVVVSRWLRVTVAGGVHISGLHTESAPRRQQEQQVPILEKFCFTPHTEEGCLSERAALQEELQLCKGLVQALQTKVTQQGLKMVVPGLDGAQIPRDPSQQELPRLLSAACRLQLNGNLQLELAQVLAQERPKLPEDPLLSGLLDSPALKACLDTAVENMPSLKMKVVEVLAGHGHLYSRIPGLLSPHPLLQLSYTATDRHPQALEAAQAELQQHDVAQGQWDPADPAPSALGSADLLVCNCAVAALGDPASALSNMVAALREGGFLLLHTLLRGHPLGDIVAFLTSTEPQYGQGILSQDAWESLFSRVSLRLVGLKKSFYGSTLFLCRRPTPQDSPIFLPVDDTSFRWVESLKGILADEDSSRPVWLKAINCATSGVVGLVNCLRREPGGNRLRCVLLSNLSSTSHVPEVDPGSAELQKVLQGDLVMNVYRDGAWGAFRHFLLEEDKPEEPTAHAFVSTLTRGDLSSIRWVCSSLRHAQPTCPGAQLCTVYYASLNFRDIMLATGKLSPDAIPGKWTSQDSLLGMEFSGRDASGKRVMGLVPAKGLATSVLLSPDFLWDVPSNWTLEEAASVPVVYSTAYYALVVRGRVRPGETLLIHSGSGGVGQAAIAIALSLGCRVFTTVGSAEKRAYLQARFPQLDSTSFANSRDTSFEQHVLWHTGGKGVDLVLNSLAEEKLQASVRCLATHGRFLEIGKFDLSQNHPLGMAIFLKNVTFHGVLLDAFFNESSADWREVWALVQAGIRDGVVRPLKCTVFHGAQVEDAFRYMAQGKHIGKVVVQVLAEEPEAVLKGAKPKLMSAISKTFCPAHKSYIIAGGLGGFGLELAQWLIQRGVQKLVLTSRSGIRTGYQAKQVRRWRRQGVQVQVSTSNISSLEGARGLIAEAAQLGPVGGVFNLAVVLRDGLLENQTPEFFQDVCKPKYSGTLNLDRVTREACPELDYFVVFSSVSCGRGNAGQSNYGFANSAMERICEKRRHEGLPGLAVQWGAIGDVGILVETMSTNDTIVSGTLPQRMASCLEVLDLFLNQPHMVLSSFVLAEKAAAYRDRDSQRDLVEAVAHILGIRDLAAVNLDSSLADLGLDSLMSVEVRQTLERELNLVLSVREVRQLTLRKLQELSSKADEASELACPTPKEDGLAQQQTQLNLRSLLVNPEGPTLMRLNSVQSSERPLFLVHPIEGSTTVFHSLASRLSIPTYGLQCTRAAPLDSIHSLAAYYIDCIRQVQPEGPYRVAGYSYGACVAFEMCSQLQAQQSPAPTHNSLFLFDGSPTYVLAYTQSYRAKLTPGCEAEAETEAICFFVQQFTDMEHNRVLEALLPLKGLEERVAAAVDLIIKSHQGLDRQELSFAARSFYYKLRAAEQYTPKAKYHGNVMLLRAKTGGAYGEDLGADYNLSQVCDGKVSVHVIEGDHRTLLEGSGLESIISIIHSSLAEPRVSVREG

| Compound | inhibition |
| --- | --- |
| O=C(OC1CCOC1=O)c1ccc(-c2nc3ccccc3s2)s1 (stereo not given) | 35.3% (inactive) |
| O=C(NCc1ccco1)/C(=C\c1cccc([N+](=O)[O-])c1)NC(=O)c1ccco1 | 71.9% (active) |
| COc1cc(S(=O)(=O)N2CCOCC2)ccc1NC(=O)COc1ccc(N(C)S(=O)(=O)c2ccc(C)cc2)cc1 | 7.91% (inactive) |
| CNC(=O)/C(=C\C=C\c1ccccc1)NC(=O)c1ccc([N+](=O)[O-])cc1 | 91.7% (active) |
| O=C(Nc1cccc(Cl)c1)c1cc([N+](=O)[O-])ccc1N1CCN(CCO)CC1 | 66.5% (active) |
| O=C(Cc1ccc(Cl)c(Cl)c1)Nc1ccc(SC(F)F)cc1 | 37.6% (inactive) |
| CC(C=Cc1ccccc1)=NNS(=O)(=O)c1ccc([N+](=O)[O-])cc1 | 71.2% (active) |
| O=C1OCCN1C(=O)[C@H]1[C@H](c2ccc(Cl)cc2)C(c2cccc(Cl)c2)=NN1c1ccc(Br)cc1 | 15.5% (inactive) |
| COc1ccc(C2CC(c3ccccc3)=NN2C(=O)c2ccc(Cl)c([N+](=O)[O-])c2)cc1 (stereo not given) | 21.3% (inactive) |
| COc1ccc([C@@H]2[C@@H]3C(=O)N(C(C)(C)C)C(=O)[C@@H]3[C@]3(Cc4ccccc4)C(=O)N(c4cccc(Br)c4)C(=O)N23)cc1 | 46.4% (active) |
| Cc1cccc(NC(=O)c2cc([N+](=O)[O-])ccc2N2CCN(C)CC2)c1 | 54% (active) |
| COCCNC(=O)CCCn1c(=O)c2ccccc2n(Cc2cccc([N+](=O)[O-])c2)c1=O | 37.5% (active) |
| CCN(C(=O)CSc1ncnc2c1cnn2-c1ccccc1)C1CCS(=O)(=O)C1 (stereo not given) | 69.8% (active) |
| COc1ccc([N+](=O)[O-])cc1NC(=O)c1ccc(N(Cc2ccccc2C)S(C)(=O)=O)cc1 | 39.2% (active) |
| Cc1ccc(C)c(NC(=O)CSc2nc3c(oc4ccccc43)c(=O)n2-c2ccccc2)c1 | 31.1% (inactive) |
| O=C(c1ccc2c(c1)N(Cc1ccc(F)cc1)C(=O)c1ccccc1S2(=O)=O)N1CCN(c2ccccn2)CC1 | 21.2% (inactive) |
| COc1ccc([N+](=O)[O-])cc1NC(=O)COC(=O)/C=C/c1ccco1 | 70.8% (active) |
| O=C(NCCCCc1ccccc1)C1CC(c2ccc([N+](=O)[O-])cc2)=NO1 (stereo not given) | 59.7% (active) |
| Cc1ccc2c(c1)-c1c(ssc1=S)C(C)(C)N2C(=O)CN1C(=O)c2ccccc2C1=O | 2.45% (inactive) |
| CC(=O)c1sc(N/N=C/c2ccc(C(C)C)cc2)nc1C | 19.8% (inactive) |
| COc1ccc2c(c1)[C@H]1[C@H](CO2)[C@H](c2ccccc2)[C@]2(C)C(=O)Nc3cc(F)c(F)cc3C(=O)N12 | 34% (inactive) |
| O=C(Nc1cccc([N+](=O)[O-])c1)N1CCc2ccccc2C1 | 65.8% (active) |
| CCCc1cc(-c2nc(-c3ccc(C)cc3)cs2)ccn1 | 46.9% (inactive) |

| Compound | inhibition |
| --- | --- |
| CC(C)(C)NC(=O)NC(=O)COC(=O)Cc1ccc(Cl)cc1Cl | 68.1% (active) |
| Cc1cccc(N2C(=O)N3[C@H](c4ccc(F)cc4)[C@@H]4C(=O)N(C5CCCCC5)C(=O)[C@@H]4[C@]3(Cc3ccccc3)C2=O)c1 | 10.1% (inactive) |
| Cc1ccc(N2C(=O)C3C(c4ccccc4)(C2=O)C3(c2ccccc2)c2ccccc2)cc1 (stereo not given) | 4.09% (inactive) |
| O=C(COC(=O)c1cc([N+](=O)[O-])ccc1NCc1ccccc1)NC1CCCCC1 | 37.6% (active) |
| Cc1nc2c(OCc3ccc(Cl)cc3Cl)cccn2c1N(C)CC1CC1 | 50% (active) |
| O=S(=O)(c1ccc(F)cc1)n1ccc(-c2cnc(-c3ccccc3)s2)n1 | 14.5% (inactive) |
| O=C(Nc1ccc(N2C(=O)c3cccc4cccc(c34)C2=O)cc1)c1ccc(N2CCCCC2)c([N+](=O)[O-])c1 | 10.5% (inactive) |
| Cc1ccc(N2C(=O)C3N=NN(CC(=O)N4N=C(c5cccc6ccccc56)CC4c4ccccc4)C3C2=O)cc1 (stereo not given) | 10.8% (inactive) |
| Cc1ccc(S/C(=N\S(=O)(=O)c2ccc(Cl)cc2)c2ccccc2)cc1 | 29.6% (inactive) |
| CCCCCOC(=O)c1ccc(N2C(=O)C3C4C=CC(C4)C3C2=O)cc1 (stereo not given) | 51.4% (active) |
| Cc1cccc(-n2c(SCC(=O)Nc3cccc(S(=O)(=O)NC4=NCCCCC4)c3)nc3ccccc3c2=O)c1C | 18.8% (inactive) |
| Cc1ccc(S(=O)(=O)c2nnn3c2nc(N2CCN(c4ccccn4)CC2)c2ccccc23)cc1 | 25.4% (inactive) |
| CC1(C(=O)NS(=O)(=O)c2ccc(C#N)cc2)CCN1C(=O)c1ccc(C2CCCCC2)cc1 (stereo not given) | 71.8% (active) |
| O=C1NC(Cc2ccccc2)c2nc3ccc(Br)cc3c(=O)n2-c2cc3ccccc3cc21 (stereo not given) | 30.7% (inactive) |
| O=C(NCc1ccc2c(c1)OCO2)c1cc([N+](=O)[O-])ccc1N1CCOCC1 | 54% (active) |
| O=c1oc(-c2ccco2)nc2sc3c(c12)CCCCC3 | 51% (active) |
| O=C(N/N=C/c1cc([N+](=O)[O-])ccc1O)/C(=C\c1cccs1)NC(=O)c1ccccc1 | 42.4% (active) |
| O=C(NCCC1=CCCCC1)c1ccc(Cl)c([N+](=O)[O-])c1 | 61.2% (active) |
| COc1ccc(-c2nnc(SC(=O)N3c4ccccc4Sc4ccccc43)o2)cc1 | 13.1% (inactive) |
| COc1ccccc1C1CC(=O)n2c(nc(-c3ccccc3)c2-c2ccccc2)S1 (stereo not given) | 0.79% (inactive) |
| COc1ccc(NS(=O)(=O)c2cc(NC(=O)c3ccc(S(=O)(=O)N(C)C)cc3)ccc2N2CCOCC2)cc1 | 9.83% (inactive) |
| CCCCCCCCCCCCN1[C@@H](CC(C)=O)c2cc(F)cc(F)c2S1(=O)=O | 9.68% (inactive) |
